Integrin act MD: qHTS for Activators of Integrin-Mediated Alleviation for Muscular Dystrophy. Potency, µM (highest dose often 38.3 µM), usual class: activators. alpha7betagal myoblasts, beta-gal FDG fluorescence, 48 h. actives 0.064% (n = 350,000). AID 624291, 2012; note: nearly all actives have a fitted effect of over 60% in size
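Alpha7betagal+/- myoblasts (passage 13) were plated 16-24 hr, then exposed to compounds (1:260 dilution of DMSO stock) for 48 hours at 37C. After MPER lysis, β-galactosidase reporter activity was read as FDG fluorescence (ex 480/em 540) after 30 minutes.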
CBFb RUNX1 block: qHTS Assay for Compounds Blocking the Interaction Between CBF-beta and RUNX1 for the Treatment of Acute Myeloid Leukemia; Runt-related transcription factor 1 (Homo sapiens) + Core-binding factor subunit beta …; AlphaScreen CBFb-His/RUNX1-biotin binding, biochemical; Potency, µM (top dose mostly 59.8 µM), hits mostly inhibitors; 230,000 tested, under 10 active
Target sequence (Q01196 whole entry, looked up): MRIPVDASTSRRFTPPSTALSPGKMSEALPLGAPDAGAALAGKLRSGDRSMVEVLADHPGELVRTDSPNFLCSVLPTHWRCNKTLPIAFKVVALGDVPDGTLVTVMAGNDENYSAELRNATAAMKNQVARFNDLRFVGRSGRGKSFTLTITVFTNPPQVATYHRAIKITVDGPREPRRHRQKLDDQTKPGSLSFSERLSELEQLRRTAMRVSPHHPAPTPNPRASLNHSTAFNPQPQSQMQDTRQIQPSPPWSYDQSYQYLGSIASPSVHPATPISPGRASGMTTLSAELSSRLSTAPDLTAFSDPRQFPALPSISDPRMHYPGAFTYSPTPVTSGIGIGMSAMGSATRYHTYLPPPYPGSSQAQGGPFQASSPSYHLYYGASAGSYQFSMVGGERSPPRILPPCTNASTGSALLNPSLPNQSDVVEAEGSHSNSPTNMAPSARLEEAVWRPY
Target sequence (Q13951 whole entry, looked up): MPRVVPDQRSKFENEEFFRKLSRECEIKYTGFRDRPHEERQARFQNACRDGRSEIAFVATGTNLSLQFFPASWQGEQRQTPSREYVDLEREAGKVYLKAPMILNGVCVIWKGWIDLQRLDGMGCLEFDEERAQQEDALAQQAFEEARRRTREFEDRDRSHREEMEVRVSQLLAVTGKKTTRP
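CBF-beta (His) and RUNX1 (biotin), 30 nM each; 20 min preassociation; + compound, 15 min; + beads 50 ng each (Ni, streptavidin), 90 min; RT; AlphaScreen read.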
PTHR1 agonist: qHTS for PTHR1 Agonists: Primary Screen; actives 0.075% (n = 410,000); AID 743266, 2014; Parathyroid hormone/parathyroid hormone-related peptide receptor (Homo sapiens), Q03431; HEK293 GP2 PTHR1 cells, GloSensor cAMP luminescence, 1 h; Potency, µM (doses to about 115 µM), usual class: activators; note: nearly all actives have a fitted effect of over 55% in size
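HEK-293-derived GP2 cells expressing PTHR1 and a GloSensor cAMP reporter, 3,000/well, plated overnight, given luciferin plus IBMX (each 0.5 mM as added) for 1 h at 37 °C, then compound for 1 h at 37 °C. Luminescence was read after 15 min at room temperature.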
MBNL1-CUG inh: qHTS Assay for Inhibitors of MBNL1-poly(CUG) RNA binding; Muscleblind-like protein 1 (Homo sapiens), Q9NR56; TR-FRET MBNL1-His/biotin-(CUG)12 binding, 665/545 ratio; Potency, µM (series often up to 57.5 µM), actives largely listed as inhibitors; actives 0.036% (n = 280,000); AID 2675, 2010; active = well fitted inhibition curve with a large enough effect in the signal ratio, with a control signal flat, not every such curve was filed as active; inconclusive = small, poorly fitted or top-dose-only effect, or effect the other way, or a change in a side signal; inactive = no such curve, though single readings can be large or run the other way; the % refers to the signal ratio
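Inhibition of protein-RNA binding appears as loss of TR-FRET between terbium anti-His antibody on MBNL1-His and streptavidin-XL665 on biotin-(CUG)12. Activity is normalized to buffer-only and uninhibited-complex controls.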
D3 antag: qHTS of D3 Dopamine Receptor Antagonist: qHTS | D(3) dopamine receptor (Homo sapiens), P35462 | D3R cells, DiscoveRx beta-arrestin luminescence, antagonist mode; hits give low values | max response, negative = inhibition, % | actives 2.5% (n = 360,000); in the data active = max response below about -50%; inconclusive = no clear call, values can overlap the other calls
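Cells expressing the human receptor were seeded at 1500 cells/well, incubated overnight at 37 degrees C in 5% CO2, then exposed to library compounds with dopamine controls for 90 minutes at 37 degrees C before luminescent detection.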
DRD3 agonist: qHTS of D3 Dopamine Receptor Agonist: qHTS; D3R DiscoveRx beta-arrestin cells, luminescence, 90 min; actives 0.58% (n = 410,000); max activation, %; in the data active = max activation above about 30%
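Agonist mode: compounds and dopamine controls were applied to plated cells for 90 min at 37 degrees C after an overnight attachment at 1500 cells/well. Luminescent read-out followed 30 - 60 minutes at room temperature with DiscoveRx detection reagent.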
Numbers stand for hits; - = inactive; ? = inconclusive; . = no result shown; [ ] = another dose, or the depositor's remark. The list is not random: actives were taken first. Their share in the collection is about 2.8%. Unless noted, calls come from the whole dose curve; as a rule, active = well fitted curve in the direction sought with a large enough effect; inconclusive = small, poorly fitted or top-dose-only effect, or another doubt; inactive = no such curve, though single readings can be large; an effect the other way counts as inactive or inconclusive.

SMILES	Integrin act MD	CBFb RUNX1 block	PTHR1 agonist	MBNL1-CUG inh	D3 antag	DRD3 agonist
O=C(Nc1cccnc1)C1CCN(S(=O)(=O)c2ccc(Cl)cc2)CC1	-	.	-	-	-	-
N#C/C(=C\c1ccc(-c2cccc(Cl)c2)o1)C(=O)Nc1cccc2cccnc12	-	-	-	-	-50.7	-
CCOc1ccc(/C(O)=C2\C(=O)C(=O)N(CCN(C)C)C2c2cccc(OC)c2OC)cc1Cl (stereo not drawn)	-	-	-	-	-56	-
O=[N+]([O-])c1ccc(S(=O)(=O)NCC(c2ccco2)N2CCc3ccccc3C2)cc1 (stereo not drawn)	-	.	-	.	-57	-
CCCCCCCCN1C(=O)[C@H](CC(=O)NCc2ccc(C)o2)C[C@@]2(C(=O)OC)CC(C)(C)CC=C12	.	.	-	.	-	-
CCCCCCCCN1C(=O)[C@H](CC(=O)NCCCC)C[C@@]2(C(=O)OC)CCCCC=C12	.	.	-	.	-	-
O=C1c2ccccc2S(=O)(=O)c2cc(N3CCC(C(=O)N4CCCCC4)CC3)ccc21	-	.	-	.	-	38
COC(=O)c1[nH]c2cc(OC)ccc2c1NC(=O)CCN1CCSCC1	-	-	-	-	-70	-
CN(CC(=O)NCCc1ccccc1)Cc1ccco1	-	.	-	-	-	-
COc1ccc(N(C)C(=O)CCC(=O)Nc2ccc3nc(N4CCOCC4)cc(C)c3c2)c(OC)c1	-	-	-	-	-	35
Cc1ccc(CN2CCC(C(=O)c3ccc(F)cc3)CC2)cc1	-	.	-	.	-122	-
COc1cc(OC)cc(-c2c(C#Cc3ccsc3)c3cc(-c4ccc(OC)c(F)c4)ccc3n2C)c1	-	.	-	.	-	50
COC(=O)C[C@H]1C[C@H]2c3cc(NS(=O)(=O)c4cccc(OC)c4)ccc3O[C@H]2[C@@H](CO)O1	-	.	-	.	-	-
CC1CCC2C(=O)N(c3ccc(S(=O)(=O)c4ccccc4)cc3)C(=O)C2C1 (stereo not drawn)	-	-	-	?	-	-
CC12CCC(C/C1=N/O)C2(C)CBr (stereo not drawn)	-	-	-	-	-	-
CCOc1ccc(OCc2ccc(C(=O)N/N=C(\C)c3ccccn3)cc2)cc1	-	?	-	-	-81	-
Cc1n[nH]c(=S)n(NC(=O)CC(=O)Nn2c(=S)[nH]nc(C)c2=O)c1=O	-	-	?	-	-85.7	-
Cc1ccc(/C(=N/Nc2ncnc3ccccc23)C(=O)O)cc1	-	.	-	-	?	-
CCN1C(=NCCc2ccc(Br)cc2)N[C@@H](c2ccccc2)[C@H](C(=O)OC)[C@H]1C	-	.	-	-	-88.4	-
CCC(C#CCN1CCCCC1)(CC)OCCC#N	-	-	-	-	-56	-
Cc1ccc(OCCCCN2CCCCC2)c(C)c1	-	.	-	-	-	-
CCCCN(C)C(=O)c1[nH]c(C(F)(F)F)nc1-c1ccccc1	.	.	-	.	-	-
CN(C)CCN(Cc1ccccc1)C(=O)c1[nH]c(C(F)(F)F)nc1-c1ccccc1	.	.	-	.	-	39
CCCCCCN1CCN(C2CN(Cc3ccccc3)S(=O)(=O)C2)CC1 (stereo not drawn)	.	.	-	.	-93.6	-
COc1ccc(CNC(=O)c2ccc(-n3ccnc3)c3ccoc23)cc1OC	.	.	-	.	-76.3	-
SMILES	Integrin act MD	CBFb RUNX1 block	PTHR1 agonist	MBNL1-CUG inh	D3 antag	DRD3 agonist
Cc1c(CCC(=O)NC2CC2)c(=O)oc2cc(O)ccc12	-	.	-	-	-	-
O=C(CSc1nnc(NC2CC2)s1)Nc1ccc(N2CCOCC2)cc1	-	.	-	.	-	-
Clc1cnc(N/N=C/c2cccs2)c(Cl)c1	-	-	-	-	-	-
Cc1ccc(NC(=O)C(C)OC(=O)c2ccc(NC(=O)CC#N)cc2)cc1S(=O)(=O)N1CCOCC1 (stereo not drawn)	-	.	-	.	-	-
COc1cccc2c1[C@@H]1CN(CCCCn3c(=O)[nH]c4c(sc5ncc(-c6ccccc6)nc54)c3=O)C[C@@H]1CO2	.	-	-	?	-99	-
CC(Oc1ccccc1)C(=O)Nc1nnc2n1CCS2 (stereo not drawn)	.	.	32µM	.	.	-
Cc1cc(OCCN2CCC(Cc3ccccc3)CC2)ccc1[N+](=O)[O-]	-	.	-	-	-64	-
CC(C)c1ccccc1NC(=O)CNCCOc1ccccc1F	-	.	-	-	?	44
Cc1ccc(-c2nc3c(c(=O)[nH]c(=O)n3Cc3ccccc3)n2Cc2ccccc2)o1	-	-	-	-	-	-
COc1cc(C2NC(=O)C(C#N)=C(S)N2c2ccc(C)cc2)ccc1OC(C)C (stereo not drawn)	-	-	-	-	-68	-
O=C(CCOc1ccccc1)Nc1ccccc1[N+](=O)[O-]	-	-	-	?	-	-
C/C(=N\NC(=O)c1cccc2ccccc12)c1ccccn1	-	.	-	-	-93	-
Cc1ccc(N=Nc2ccc(O)c3ncccc23)cc1	-	-	-	-	-118	-
CCN1CCc2nc(N)sc2C1	-	-	-	-	-	40.2
CC(CCc1ccc(O)cc1)NCCc1ccc(O)c(O)c1 (stereo not drawn)	.	-	-	.	-	108
C=C1C(O)[C@@H]2O[C@]3(CC[C@H](/C=C/C(C)[C@@H]4CC(C)=CC5(O[C@H](C[C@@](C)(O)CO)CCC5O)O4)O3)CC[C@H]2O[C@@H]1C(O)CC(C)[C@H]1OC2(CCCCO2)CCC1C (stereo partly drawn)	-	.	-	.	-78	-
COc1ccc(OC)c(NC(=O)C2(C)CCN2C(=O)C2(c3ccccc3)CCCC2)c1 (stereo not drawn)	.	.	-	.	-	-
O=C(CSc1nnc(NC(=O)C2CCC2)s1)Nc1ccc(N2CCOCC2)cc1	-	-	-	-	-72.8	-
NC(CO)c1csc(Nc2ccc(C(F)(F)F)cn2)n1 (stereo not drawn)	.	.	-	.	-	-

Compound activity from PubChem.
